From PubChem BioAssay AID1813 (Broad Institute, 2009)
Screen size: about 300,000 compounds; about 2,500 (0.83%) were called active. For the sample, actives were picked, then their nearest neighbours and some compounds at random. Values without a mark were called inactive. Cut-off read from the data, not from the text of the source: active = inhibition above about 60%; inconclusive = no clear call, values can overlap the other calls; inactive = below that.

test: MLPCN primary screen, SNCA 5' untranslated region (AID 1813); settings: alpha-synuclein 5'UTR reporter, inhibitor activity; hits give high values; tested at 7.5 µM;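 note: H4 neuroglioblastoma cells stably carrying SNCA 5'UTR luciferase fusion; 0% = DMSO wells and 100% = positive control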

Compared with `Cc1ccc(C(=O)O)cc1NC(=O)c1ccc(Cn2nc(C)c(Cl)c2C)o1`, `COc1ccc(CCNC(=O)c2c(C)nn(-c3ccccc3)c2Cl)cc1` is higher in inhibition: -17.2% for the first, 14.8% for the second.

Compared with `Cc1c(Cl)c([N+](=O)[O-])nn1CCCC(=O)Nc1cc(Cl)ccc1Cl`, `Cc1nn(CC(=O)Nc2nc3ccccc3s2)c(C)c1[N+](=O)[O-]` is lower in inhibition: 12.6% for the first, 5.8% for the second.

Going from `NC(=O)CCC(NS(=O)(=O)c1ccc(Cl)cc1)C(=O)NCc1ccccc1Cl` (stereo not drawn) to `CSCCC(NS(=O)(=O)c1ccc2c(c1)oc(=O)n2C)C(=O)NC1CCCc2ccccc21` (stereo not drawn), the inhibition rises from -12.6% to 1.15%.

First: CCCCN(C)CCNC(=O)CSCc1ccc(C)cc1
Second: Cc1ccc(CSCCNC(=O)CN(c2ccc(F)cc2)S(C)(=O)=O)cc1
The inhibition of the first is lower: 0.318% for the first, 14.7% for the second.

First: CC(=O)N1c2ccc(S(=O)(=O)N3CCCC(C(=O)Nc4cccc(F)c4)C3)cc2CC1C (stereo not drawn)
Second: CSc1nc2ccc(S(=O)(=O)N3CCc4ccccc43)cc2s1
The inhibition of the first is higher: 4.33% for the first, 1.39% for the second.

Compared with `CCOC(=O)c1c(C)[nH]c(C)c1S(=O)(=O)N(C)CC(=O)Nc1ccccc1C`, `CCOC(=O)c1c(C)[nH]c(C)c1S(=O)(=O)NCCCc1ccco1` is lower in inhibition: 23% for the first, 0.398% for the second.

Compared with `CCOC(=O)C1=C(c2ccc(OC)cc2)C(=O)c2ccccc2C1=O`, `CCOC(=O)c1sc(C)c2c1NC(C)(c1cccc3ccccc13)NC2=O` (stereo not drawn) is higher in inhibition: -17.2% for the first, 31.1% for the second.

First: O=S(=O)(c1ccc(-c2ccccc2)cc1)N1CCCC1
Second: O=C(/C=C/c1cccc([N+](=O)[O-])c1)N1CCN(Cc2ccccc2)CC1
The inhibition of the first is higher: 1.66% for the first, -15.7% for the second.

First: COc1ccc(-n2c(C)nn(CC3CC3)c2=O)cc1
Second: COc1ccc(N2CCN(C(=O)[C@@H](NC(=O)c3cc(OC)cc(OC)c3)C(C)C)CC2)cc1
The inhibition of the first is lower: 5.05% for the first, 5.14% for the second.

Compared with `Cc1cc(Nc2cc(N3CCN(C)CC3)nc(Sc3ccc(NC(=O)C4CC4)cc3)n2)n[nH]1`, `COc1ccc(-c2nn(C)c(=O)c3ccccc23)cc1CNC(=O)C1CCCCC1` is higher in inhibition: -50.9% for the first, -1.05% for the second.

Going from `O=C(O)CCn1c(SCc2cc(=O)n3ccccc3n2)nc2ccsc2c1=O` to `CCC(=O)Nc1ccc2nc(C)n(Cc3ccccc3Cl)c(=O)c2c1`, the inhibition rises from -7.14% to 11.1%.

Compared with `Cc1ccc(/C=C2\SC(=S)N(CCC(=O)Nc3ccc(O)cc3)C2=O)cc1`, `COc1ccccc1C(=O)NNC(=O)CCN1C(=O)/C(=C\c2ccccc2)SC1=S` is higher in inhibition: 0.184% for the first, 8.03% for the second.

Going from `C=CCNC(=O)/C=C/c1ccc(C(C)C)cc1` to `COc1ccc(/C=C/C(=O)Nc2cccnc2)cc1OC`, the inhibition rises from -129% to -72.4%.

Going from `Cc1ccc2nc(-c3ccc(SCC(=O)Nc4cc(C)on4)nc3)[nH]c2c1` to `Cc1ccc(C)c(S(=O)(=O)Nc2cc(C)on2)c1`, the inhibition rises from -160% to -13.8%.

Going from `COc1ccc(CNC(=O)CSc2n[nH]c(N)n2)cc1OC` to `CCn1c(CNC(=O)c2cc(OC)c(OC)c(OC)c2)cc2cc(C)ccc21`, the inhibition falls from 4.62% to -1.14%.

First: CCOc1cc(NC(=O)c2ccccc2C(=O)O)c(OCC)cc1NC(=O)c1ccccc1F
Second: Cc1nc2ccccc2c(=O)n1-c1ccc(F)c(NC(=O)c2cccs2)c1
The inhibition of the first is higher: 11.7% for the first, 9.3% for the second.

Going from `C=CCc1cccc2cc(C(=O)Nc3ccc(NC(C)=O)cc3)c(=O)oc12` to `Cc1oc2nc(SCC(=O)Nc3ccc(S(N)(=O)=O)cc3)nc(NC(=O)c3ccccc3)c2c1C`, the inhibition rises from -30.5% to -1.45%.

Going from `CCN(CC)CCN(C(=O)c1ccc(S(=O)(=O)N2CCOCC2)cc1)c1nc2cc3c(cc2s1)OCCO3` to `CN(C)CCCN(C(=O)c1ccc(S(=O)(=O)N2CCCCCC2)cc1)c1nc2cc3c(cc2s1)OCCO3`, the inhibition falls from -15.5% to -27.7%.

Going from `CCOc1ccc2nc(N(CCN(C)C)C(=O)c3ccc4ccccc4c3)sc2c1` to `CCc1ccc2nc(N(CCCN(C)C)C(=O)c3ccc4c(c3)OCCO4)sc2c1`, the inhibition falls from -8.13% to -34.6%.

First: COc1ccc2sc(N(CCCN(C)C)C(=O)c3ccc(S(=O)(=O)N(C)C4CCCCC4)cc3)nc2c1
Second: COC(=O)c1c(NC(=O)c2ccc(S(=O)(=O)N3CCOCC3)cc2)sc2c1CCN(C(C)C)C2
The inhibition of the first is higher: -20% for the first, -85.3% for the second.

First: CCC1(CC)C(=O)C2=C3C1[C@H](C(=O)OC)C=C(C(=O)OC)C[C@H]3[C@H]1C(=O)N(Cc3ccccc3)C(=O)[C@H]1[C@H]2C (stereo partly drawn)
Second: CC(=O)Nc1ccc(N2C(=O)C3C4CC(=O)C(c5ccccc54)C3C2=O)cc1 (stereo not drawn)
The inhibition of the first is lower: 6.19% for the first, 17.3% for the second.

First: COc1ccc(S(=O)(=O)NCC(c2ccc(C)cc2)N2CCN(C)CC2)cc1OC (stereo not drawn)
Second: COc1ccc(/C=C/C(=O)Nc2ccc(C)cc2)cc1S(=O)(=O)N1CCOCC1
The inhibition of the first is higher: -8.67% for the first, -60% for the second.

First: COc1ccc(CN2CCC(n3nccc3NC(=O)CCCc3ccccc3)CC2)cc1C
Second: CCCCCc1ccc(-c2cn(Cc3ccc4ccccc4c3)nn2)cc1
The inhibition of the first is higher: 23.5% for the first, -16.4% for the second.

Going from `O=C(NCc1ccccc1)c1onc(CSc2nc3ccccc3[nH]2)c1C(=O)NCc1ccccc1` to `O=C(N[C@@H](Cc1ccccc1)C(=O)OCc1ccccc1)c1nc[nH]c1C(=O)NC1CCNCC1`, the inhibition falls from 21.2% to -8.61%.

Going from `CCCC1=Nc2cc(C(=O)NCCN3CCCC3)ccc2Sc2ccccc21` to `Cc1ccccc1-c1ccc(Nc2ccc(C(=O)N3CCOCC3)cc2)nn1`, the inhibition rises from -14.6% to 10.1%.

Compared with `CC(C)(C)c1ccc(C(=O)NCc2ccco2)cc1`, `Cn1c(N)c(C(=O)COC(=O)c2ccccc2NCc2ccco2)c(=O)n(C)c1=O` is higher in inhibition: -180% for the first, 6.96% for the second.

Compared with `CCCN(CC(=O)Nc1ccc(OC)c(OC)c1)CC(=O)Nc1ccc(F)c(F)c1F`, `COC(=O)c1scc(C)c1NC(=O)CSc1ccc(Cl)cc1` is higher in inhibition: 3.66% for the first, 14.7% for the second.

Compared with `Cc1ccc(CC(=O)N(C)CC(=O)N(CC(C)C)c2c(N)n(CC(C)C)c(=O)[nH]c2=O)cc1C`, `CCOC(=O)CSC1=C(C#N)C(c2ccco2)C(C(=O)OCc2ccccc2)=C(C)N1` (stereo not drawn) is lower in inhibition: 15% for the first, 10.5% for the second.

First: Cc1cc(NC(=O)CN2CCCC(C)C2)n(-c2nc3ccccc3s2)n1 (stereo not drawn)
Second: CCOc1cc(/C=C2\SC(N3CCCC(C)C3)=NC2=O)ccc1O (stereo not drawn)
The inhibition of the first is higher: 27.7% for the first, -40.1% for the second.

First: Nc1cc(N2CCCCCC2)c2nonc2c1[N+](=O)[O-]
Second: CCOc1ccc2nc(NC(=O)c3cc([N+](=O)[O-])ccc3N3CCOCC3)sc2c1
The inhibition of the first is higher: 11% for the first, 1.05% for the second.

Going from `Cc1ccc(C2CC(=O)NC(SCC(=O)OCc3ccccc3)=C2C#N)o1` (stereo not drawn) to `O=C(Cc1ccccc1)N1N=C(c2ccncc2)CC1(O)C(F)(F)F` (stereo not drawn), the inhibition rises from -11.5% to 18.6%.

Going from `CCOc1ccc(NC(=O)c2ccc(NC(=O)COC(=O)c3ccc(NC(=O)CC#N)cc3)cc2)cc1` to `CCCCCc1ccc(-c2ccc(C(=O)O)cc2)nc1`, the inhibition rises from -88.1% to -19.1%.

Going from `O=C(OCC(=O)c1cccs1)C1=COCCO1` to `CCOC(=O)c1ccccc1C(=O)N1CCOCCOCCOCC1`, the inhibition rises from -103% to 7.43%.

Going from `Cc1nc2ccccc2nc(=O)c1NNc1ccc([N+](=O)[O-])cc1` to `Cc1c(NC(=O)c2c([N+](=O)[O-])cnn2C)c(=O)n(-c2ccccc2)n1C`, the inhibition rises from -109% to 3.28%.

Going from `O=C(NN1C(=O)C2C(C1=O)C1C=CC2C12CC2)c1ccccc1Cl` (stereo not drawn) to `CC12CCC(C(=O)N(c3cccc(Cl)c3)C1=O)C2(C)C` (stereo not drawn), the inhibition rises from 12.2% to 15.6%.

Going from `O=C(C1CC1)N1N=C(c2ccc(Br)cc2)CC1(O)C(F)(F)F` (stereo not drawn) to `CCC(=O)NC(Nc1nc2ccc(C)cc2s1)(C(=O)OC)C(F)(F)F` (stereo not drawn), the inhibition rises from -12.3% to 13%.

Compared with `CC(Oc1ccccc1)C(=O)NN1Cc2ccccc2C1=N` (stereo not drawn), `COc1cccc(C(=O)n2ccc(-c3cccs3)n2)c1` is higher in inhibition: -12.4% for the first, 2.56% for the second.

First: O=C1[C@H]2[C@@H](c3ccc(F)cc3)N3C(=O)N(c4ccc(C(F)(F)F)cc4)C(=O)[C@@]3(Cc3ccccc3)[C@H]2C(=O)N1C1CCCCC1
Second: COc1ccc(Cl)cc1-n1c(=S)sc2c(=O)n(-c3ccc(F)cc3)c(SCC(=O)O)nc21
The inhibition of the first is lower: -4.59% for the first, 14.1% for the second.

Going from `Nc1nonc1-n1nnc(C(=O)N/N=C/c2c[nH]c3ccccc23)c1-c1ccccc1` to `CC1=NN(/C(=N\c2nnc(C)s2)Nc2ccccc2)[C@H](c2ccc(C)cc2)S1`, the inhibition falls from 1.28% to -19.5%.

Going from `CN1CN(C)c2ccc([N+](=O)[O-])c3cccc1c23` to `O=c1c([N+](=O)[O-])cc(C(F)(F)F)cn1Cc1cccc(Cl)c1`, the inhibition falls from 35.2% to 17.2%.

Compared with `COCCCn1c(SCC(=O)NC2CCCC2)nnc1-c1ccccc1`, `CCOC(=O)N1CCN(C(=O)c2ccccc2SCC(=O)NCC2CCCCC2)CC1` is lower in inhibition: 4.11% for the first, -17.7% for the second.

For `Cc1ccc(C(C)C)c(OCc2nnc(SCC(=O)Nc3nccs3)n2C)c1`, the inhibition was -2.72%.

In the case of `Cc1c(Cl)c([N+](=O)[O-])nn1Cc1ccc(C(=O)N/N=C\c2cc(Cl)ccc2O)o1`, the inhibition is reported as 81.2% (active).
For `CCOC(=O)c1c(C)[nH]c2c1-c1ccccc1C(=O)C2=O`, the inhibition was 99.5% (active).
In the case of `C=CCOc1ccc(/C=C2\SC(=S)N(CCC(=O)O)C2=O)cc1`, the inhibition is reported as 80% (active).
For `CCN1CCN(c2cc3nc(C)n(Cc4ccccc4)c(=O)c3cc2NC(=O)c2ccccc2F)CC1`, the inhibition was 65.1% (active).
With `CN(C)CCCN(C(=O)c1ccc(S(=O)(=O)N2CCCc3ccccc32)cc1)c1nc2ccc(F)cc2s1` the inhibition was 74.2% (active).
In the case of `CN(C)CCCN(C(=O)c1ccc(S(=O)(=O)N2CCCCCC2)cc1)c1nc2ccc(Br)cc2s1`, the inhibition is reported as 75.3% (active).
For `CCOc1ccc2nc(N(CCCN(C)C)C(=O)c3ccc(C(=O)c4ccccc4)cc3)sc2c1`, the inhibition was 90.2% (active).
With `CCCC1=Nc2cc(C(=O)NCc3ccco3)ccc2Sc2ccccc21` the inhibition was 87.6% (active).
With `CCC(C)Cn1c(O)cc2nn(-c3nc4ccccc4s3)c(=O)c-2c1C` (stereo not drawn) the inhibition was 97.8% (active).
In the case of `CCOC(=O)CSC1=C(C#N)C(c2sccc2C)CC(=O)N1` (stereo not drawn), the inhibition is reported as 75% (active).
For `CCC(C)(C)c1ccc(Oc2ccc(NC(=O)COC(=O)C3=COCCO3)cc2)cc1`, the inhibition was 90.6% (active).
For `CC12CCC(C(=O)N(NC(=O)c3ccccc3O)C1=O)C2(C)C` (stereo not drawn), the inhibition was 67.6% (active).
For `O=C(c1ccc(Cl)cc1)N1N=C(c2ccccn2)CC1(O)C(F)(F)F` (stereo not drawn), the inhibition was 68.6% (active).
With `CCc1ccc2c(c1)C1(NN=C(c3ccccc3)S1)C(=O)N2` (stereo not drawn) the inhibition was 71.7% (active).
With `COc1c(C)c2c(c(O)c1C/C=C(\C)CCC(=O)O)C(=O)OC2` the inhibition was 76.6% (active).
In the case of `COc1ccc(/C=C/C(=O)Nc2ccc(C34CC5CC(CC(O)(C5)C3)C4)cc2)cc1OC`, the inhibition is reported as 76.5% (active).
With `Cc1oc2c(c1C(=O)N1CCOCC1)C(=O)c1ccccc1C2=O` the inhibition was 101% (active).
For `CCCCCc1ccc(-c2ccc(OCC)cc2)nc1`, the inhibition was 79.7% (active).
In the case of `O=C(NC(Nc1nc2ccc([N+](=O)[O-])cc2s1)(C(F)(F)F)C(F)(F)F)c1ccccc1`, the inhibition is reported as 94.1% (active).
With `O=[N+]([O-])/C=C/c1ccc2c(ccn2Cc2ccccc2)c1` the inhibition was 84.5% (active).
